Experiment [1] concerns the target Mitogen-activated protein kinase kinase kinase kinase 4 (Homo sapiens) (UniProt O95819). To be noted: at 1 µM.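 Further: reported figure is an averaged inhibition value.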
Experiment [2] deals with Dual specificity mitogen-activated protein kinase kinase 1 (Homo sapiens) (UniProt Q02750). To be noted: at 0.1 µM.
Experiment [3] has the same target. To be noted: at 1 µM.
Experiment [4] has as its target Misshapen-like kinase 1 (Homo sapiens) (UniProt Q8N4C8). As to conditions: at 0.1 µM.
Experiment [5] shares this target. As to conditions: at 1 µM.
Experiment [6] has as its target T1, Serine/threonine-protein kinase 4 (Homo sapiens) (UniProt Q13043).
T1 sequence (whole entry): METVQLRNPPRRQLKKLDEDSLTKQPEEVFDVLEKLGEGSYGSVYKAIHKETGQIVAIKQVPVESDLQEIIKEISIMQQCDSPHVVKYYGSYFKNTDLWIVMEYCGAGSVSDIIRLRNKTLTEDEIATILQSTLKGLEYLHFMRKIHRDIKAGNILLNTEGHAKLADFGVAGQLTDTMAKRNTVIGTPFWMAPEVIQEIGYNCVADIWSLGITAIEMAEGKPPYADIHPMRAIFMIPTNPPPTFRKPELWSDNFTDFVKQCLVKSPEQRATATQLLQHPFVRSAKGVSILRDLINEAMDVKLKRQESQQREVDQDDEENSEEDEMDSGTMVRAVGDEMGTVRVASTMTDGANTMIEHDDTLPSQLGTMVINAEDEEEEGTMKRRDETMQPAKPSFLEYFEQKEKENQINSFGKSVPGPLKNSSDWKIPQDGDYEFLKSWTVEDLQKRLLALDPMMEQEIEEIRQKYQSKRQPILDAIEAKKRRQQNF
As to conditions: at 0.1 µM.

For experiment [7], the target named is T1, Serine/threonine-protein kinase 4 (Homo sapiens). As to conditions: at 1 µM.
Experiment [8] concerns the target T2, Serine/threonine-protein kinase 3 (Homo sapiens) (UniProt Q13188).
T2 sequence (whole entry): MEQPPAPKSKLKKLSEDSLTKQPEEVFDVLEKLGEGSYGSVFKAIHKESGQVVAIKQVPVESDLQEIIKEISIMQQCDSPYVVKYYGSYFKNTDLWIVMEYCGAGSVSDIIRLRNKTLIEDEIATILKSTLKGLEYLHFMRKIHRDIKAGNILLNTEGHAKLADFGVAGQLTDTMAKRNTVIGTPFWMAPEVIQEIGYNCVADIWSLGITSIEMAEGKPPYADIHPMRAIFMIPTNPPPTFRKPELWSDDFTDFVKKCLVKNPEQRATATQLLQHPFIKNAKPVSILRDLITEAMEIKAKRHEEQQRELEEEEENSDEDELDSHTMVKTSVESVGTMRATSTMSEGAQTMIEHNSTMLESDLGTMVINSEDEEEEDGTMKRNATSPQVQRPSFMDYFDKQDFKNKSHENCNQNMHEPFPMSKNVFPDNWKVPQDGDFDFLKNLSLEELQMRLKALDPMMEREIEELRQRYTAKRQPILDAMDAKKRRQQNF
As to conditions: at 0.1 µM.

The target of experiment [9] is T2, Serine/threonine-protein kinase 3 (Homo sapiens). As to conditions: at 1 µM.
Experiment [10] deals with Serine/threonine-protein kinase 26 (Homo sapiens) (UniProt Q9P289). As to conditions: at 0.1 µM.
Chain of Serine/threonine-protein kinase 26 (Homo sapiens) (Q9P289 2-416 limits assumed): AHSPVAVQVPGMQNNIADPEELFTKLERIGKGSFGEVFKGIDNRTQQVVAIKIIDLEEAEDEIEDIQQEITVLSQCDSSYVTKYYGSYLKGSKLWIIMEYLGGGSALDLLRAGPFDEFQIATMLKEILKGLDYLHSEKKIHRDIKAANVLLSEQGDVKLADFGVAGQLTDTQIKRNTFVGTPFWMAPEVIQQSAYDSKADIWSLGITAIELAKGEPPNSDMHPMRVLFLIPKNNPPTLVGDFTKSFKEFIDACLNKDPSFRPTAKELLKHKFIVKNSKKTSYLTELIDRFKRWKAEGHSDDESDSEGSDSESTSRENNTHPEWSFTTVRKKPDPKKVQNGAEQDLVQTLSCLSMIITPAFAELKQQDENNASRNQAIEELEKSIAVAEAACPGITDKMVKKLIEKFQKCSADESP

Chain of Dual specificity mitogen-activated protein kinase kinase 1 (Homo sapiens) (Q02750 whole entry): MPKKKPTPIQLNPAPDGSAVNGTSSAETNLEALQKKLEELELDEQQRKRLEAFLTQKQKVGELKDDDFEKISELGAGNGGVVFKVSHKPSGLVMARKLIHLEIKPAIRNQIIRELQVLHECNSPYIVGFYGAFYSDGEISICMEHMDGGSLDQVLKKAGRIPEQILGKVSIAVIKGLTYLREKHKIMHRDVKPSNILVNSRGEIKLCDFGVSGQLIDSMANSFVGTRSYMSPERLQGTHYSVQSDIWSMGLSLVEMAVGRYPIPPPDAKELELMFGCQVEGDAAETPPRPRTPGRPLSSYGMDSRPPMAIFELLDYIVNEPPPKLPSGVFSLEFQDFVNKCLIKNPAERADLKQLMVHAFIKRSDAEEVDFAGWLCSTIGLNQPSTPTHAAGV
Chain of Mitogen-activated protein kinase kinase kinase kinase 4 (Homo sapiens) (O95819 2-1239 limits assumed): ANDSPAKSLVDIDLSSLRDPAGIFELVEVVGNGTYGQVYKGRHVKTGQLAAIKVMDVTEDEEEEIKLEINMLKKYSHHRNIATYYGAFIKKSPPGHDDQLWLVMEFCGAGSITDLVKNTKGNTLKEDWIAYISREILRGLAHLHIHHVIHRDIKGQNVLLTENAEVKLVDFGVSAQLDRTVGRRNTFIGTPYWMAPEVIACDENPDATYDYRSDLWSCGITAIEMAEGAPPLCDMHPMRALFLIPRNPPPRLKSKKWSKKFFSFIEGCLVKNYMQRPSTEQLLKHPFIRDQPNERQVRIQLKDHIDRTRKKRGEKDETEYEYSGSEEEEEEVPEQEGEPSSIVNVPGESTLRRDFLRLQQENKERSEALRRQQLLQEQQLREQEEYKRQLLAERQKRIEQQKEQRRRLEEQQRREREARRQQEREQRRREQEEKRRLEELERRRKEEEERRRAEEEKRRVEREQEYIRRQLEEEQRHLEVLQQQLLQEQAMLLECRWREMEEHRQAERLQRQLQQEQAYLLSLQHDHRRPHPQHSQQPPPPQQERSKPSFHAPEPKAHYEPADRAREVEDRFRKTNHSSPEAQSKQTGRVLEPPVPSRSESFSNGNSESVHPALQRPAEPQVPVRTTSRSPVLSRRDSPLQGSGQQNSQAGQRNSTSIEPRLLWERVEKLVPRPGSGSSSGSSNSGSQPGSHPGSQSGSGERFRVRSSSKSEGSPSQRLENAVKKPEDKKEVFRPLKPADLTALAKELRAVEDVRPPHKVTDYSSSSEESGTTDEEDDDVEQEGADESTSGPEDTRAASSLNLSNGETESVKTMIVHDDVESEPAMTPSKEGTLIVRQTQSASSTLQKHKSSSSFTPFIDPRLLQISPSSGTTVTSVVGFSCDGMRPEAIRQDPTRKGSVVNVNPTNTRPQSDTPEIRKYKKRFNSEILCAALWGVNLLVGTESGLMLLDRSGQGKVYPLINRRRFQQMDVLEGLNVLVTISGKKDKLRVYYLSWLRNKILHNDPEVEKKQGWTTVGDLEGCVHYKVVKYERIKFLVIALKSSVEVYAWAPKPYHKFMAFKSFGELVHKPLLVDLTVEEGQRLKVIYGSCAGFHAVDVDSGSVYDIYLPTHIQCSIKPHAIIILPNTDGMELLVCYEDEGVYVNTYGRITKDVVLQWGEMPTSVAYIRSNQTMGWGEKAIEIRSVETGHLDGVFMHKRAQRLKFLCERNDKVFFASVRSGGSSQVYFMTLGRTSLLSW
Chain of Misshapen-like kinase 1 (Homo sapiens) (Q8N4C8 whole entry, looked up): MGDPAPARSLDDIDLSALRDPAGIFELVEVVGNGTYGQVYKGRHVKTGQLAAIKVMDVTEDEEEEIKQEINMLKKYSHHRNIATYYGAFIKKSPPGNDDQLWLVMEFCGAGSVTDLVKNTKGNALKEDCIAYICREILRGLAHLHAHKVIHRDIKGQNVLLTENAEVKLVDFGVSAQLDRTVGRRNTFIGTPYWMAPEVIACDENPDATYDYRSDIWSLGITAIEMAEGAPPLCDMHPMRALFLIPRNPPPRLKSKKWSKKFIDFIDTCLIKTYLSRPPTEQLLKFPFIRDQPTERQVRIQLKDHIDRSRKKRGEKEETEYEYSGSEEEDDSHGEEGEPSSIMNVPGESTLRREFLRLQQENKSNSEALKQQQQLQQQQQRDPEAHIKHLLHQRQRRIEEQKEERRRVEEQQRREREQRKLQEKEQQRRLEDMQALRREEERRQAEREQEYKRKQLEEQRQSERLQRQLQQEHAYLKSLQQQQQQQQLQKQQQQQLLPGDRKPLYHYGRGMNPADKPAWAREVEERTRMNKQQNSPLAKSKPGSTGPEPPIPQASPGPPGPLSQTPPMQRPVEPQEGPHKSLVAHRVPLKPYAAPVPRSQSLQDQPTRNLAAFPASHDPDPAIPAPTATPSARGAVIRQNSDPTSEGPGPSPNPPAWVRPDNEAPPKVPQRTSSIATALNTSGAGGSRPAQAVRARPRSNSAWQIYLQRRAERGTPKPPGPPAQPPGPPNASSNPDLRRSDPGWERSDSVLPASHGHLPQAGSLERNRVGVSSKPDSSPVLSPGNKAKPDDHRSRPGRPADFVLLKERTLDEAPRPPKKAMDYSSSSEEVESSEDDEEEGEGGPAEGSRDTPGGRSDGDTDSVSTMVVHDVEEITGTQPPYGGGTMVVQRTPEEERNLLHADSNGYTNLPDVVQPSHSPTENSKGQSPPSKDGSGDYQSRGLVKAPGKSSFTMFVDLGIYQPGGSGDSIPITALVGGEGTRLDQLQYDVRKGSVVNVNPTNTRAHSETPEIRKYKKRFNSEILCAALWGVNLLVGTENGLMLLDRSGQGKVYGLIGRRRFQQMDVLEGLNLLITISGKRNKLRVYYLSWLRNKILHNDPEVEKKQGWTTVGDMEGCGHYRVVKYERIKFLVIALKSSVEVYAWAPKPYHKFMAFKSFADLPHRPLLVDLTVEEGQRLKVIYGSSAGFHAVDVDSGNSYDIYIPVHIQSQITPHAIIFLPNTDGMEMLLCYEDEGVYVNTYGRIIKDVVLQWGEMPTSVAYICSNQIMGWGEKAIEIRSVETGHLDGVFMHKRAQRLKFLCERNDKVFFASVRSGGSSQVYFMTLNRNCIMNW

As a reminder, the inhibition is the drop in the measured response relative to a control, in per cent. As to `Cc1cc(-c2ccccn2)cc(C)c1/C=C/c1cncc(-c2nn[nH]n2)c1`, the inhibition in experiment [1] came out at 13.5%; in experiment [2] it was 3.04%; in [3], 4.93%; in experiment [4] it was 2.69%; in experiment [5], 9.19%; in [6], 3.88%. Moreover, the inhibition in experiment [7] is 8.04%; in experiment [8], 3.7%; in [9], 7.75%; in experiment [10], -1.78%.
Regarding `CCS(=O)(=O)c1ccc(OC)c(Nc2ncc(-c3cccc(OC)c3)o2)c1`, the inhibition stood at 25.9% in experiment [1]; 2.58% in experiment [2]; 3.57% in experiment [3]; 5.68% in experiment [4]; 16.8% in experiment [5]; 6.63% in [6]. The inhibition in [7] was 10.6%; in [8], 6.69%; in experiment [9], 7.22%; in [10] it was -1.42%.
For `COC(=O)c1cncc(/C=C/c2c(C)cc(O)cc2C)c1`, the inhibition in [1] turned out to be 18.8%; in experiment [2] it was 4.72%; in experiment [3], 4.21%; in experiment [4], 5.24%; in experiment [5], 14.9%; in experiment [6], 7.04%. Also, the inhibition in experiment [7] is 9.84%; in experiment [8], 7.02%; in experiment [9], 9.92%; in experiment [10], -1.08%.
As for `COc1cc2ncnc(Nc3ccc(C)c(O)c3)c2cc1OC`, the inhibition was 21.4% in experiment [1]; 6.11% in experiment [2]; 5.54% in experiment [3]; 9.75% in [4]; 18% in [5]; 5.24% in [6]. Moreover, the inhibition in [7] is 9.47%; in experiment [8], 5.84%; in experiment [9] it was 8.26%; in [10], -1.09%.
Turning to `CN1CCN(C(=O)c2ccc(NC(=O)Nc3ccc(N(C)c4ccnc(Nc5ccc(CS(C)(=O)=O)cc5)n4)cc3)cc2)CC1`, the inhibition in experiment [1] amounted to 58.6%; in experiment [2], 1.05%; in [3] it was 10.8%; in experiment [4], 7.54%; in [5], 42.4%; in experiment [6] it was 16.1%. For the same compound, the inhibition in [7] amounted to 60.9%; in experiment [8] it was 6.27%; in experiment [9] it was 28.3%; in experiment [10], 1.7%.
Turning to `Cc1nc(-c2ccccc2)n2nc(NCCCN3CCOCC3)ncc12`, the inhibition in [1] came out at 5.45%; in experiment [2], 2.79%; in experiment [3], 4.46%; in experiment [4], 4.74%; in [5] it was 5.12%; in [6], 1.32%. In addition, the inhibition in experiment [7] stood at 4%; in experiment [8] it was 2.92%; in experiment [9] it was 4.68%.
For the compound `Cc1ccc2c(-c3ccnc(Nc4cccc(C(F)(F)F)c4)n3)c(-c3ccccc3)nn2n1`, the inhibition in [1] is 46.8%; in experiment [2], 5.35%; in experiment [3] it was 7.59%; in experiment [4], 8.79%; in [5], 38.2%; in experiment [6], 3.51%. Moreover, the inhibition is 7.31% in experiment [7], 5.68% in [8], 6.69% in experiment [9] and 0.2% in experiment [10].
Take `Cc1ccc(O)cc1Nc1ccnc2ccc(S(C)(=O)=O)cc12`: the inhibition in experiment [1] amounted to 35.1%; in [2], 7.84%; in experiment [3] it was 8.37%; in experiment [4] it was 10.4%; in experiment [5], 30.5%; in experiment [6], 4.65%. For the same compound, the inhibition in experiment [7] is 8.35%; in experiment [8], 5.45%; in experiment [9], 8.06%; in [10] it was -0.99%.
Take `C[C@@H](Oc1cc(-n2cnc3ccc(OCC4CCN(C)CC4)cc32)sc1C(N)=O)c1ccccc1C(F)(F)F`: the inhibition in experiment [1] is 1.19%; in [2], -0.27%; in experiment [3], 0.01%; in experiment [4], 0.08%; in experiment [5], 0.43%; in [6], 29.1%. The figures for the inhibition in experiment [7], in experiment [8] and in experiment [9] were 74.7%, 11.4% and 56.7%, respectively.
Regarding `Cc1cc(Cl)cc2c1NC(=O)C2=NNc1ccc(S(N)(=O)=O)cc1`, the inhibition in experiment [1] came out at 56.5%; in experiment [2] it was 3.39%; in experiment [3], 2.09%; in experiment [4] it was 10%; in [5], 42.5%; in experiment [6], 4.01%. For the same compound, the inhibition was 7.11% in experiment [7], 3.69% in experiment [8], 6.48% in experiment [9] and 0.59% in experiment [10].
Regarding `c1ccc(Cc2nc3ccc(Nc4ncnc5ccccc45)cc3[nH]2)cc1`, the inhibition in experiment [1] came to 10%; in experiment [2] it was 2.72%; in experiment [3], 2.98%; in experiment [4], 4.23%; in experiment [5], 9.55%; in experiment [6], 4.48%. Moreover, the inhibition was 8.56% in [7], 5.09% in [8], 8.29% in experiment [9] and -0.58% in experiment [10].
Turning to `COc1ccc(-c2nn3ncccc3c2-c2ccnc(Nc3cccc(C(F)(F)F)c3)n2)cc1`, the inhibition in experiment [1] stood at 4.62%; in experiment [2] it was 1.9%; in experiment [3] it was 2.55%; in experiment [4], 5.18%; in experiment [5] it was 5.08%; in experiment [6], 1.69%. The inhibition in [7] is 2.89%; in [8], 4.76%; in experiment [9], 5.12%; in [10], -0.3%.
Consider `N#Cc1c(NC(=O)c2ccccc2F)sc2c1CCCC2`, for which the inhibition in experiment [1] was -0.82%; in experiment [2] it was 0.34%; in experiment [3], -0.71%; in experiment [4] it was -1.75%; in experiment [5], -2.13%; in experiment [6] it was -0.37%. Moreover, the inhibition in experiment [7] was 3.02%; in experiment [8], -3.35%; in experiment [9], 1.41%; in experiment [10], -0.08%.
For `CC(C)c1ccc(Nc2nccc(-c3cnn4ncccc34)n2)cc1`, the inhibition is 18.7% in experiment [1]; 2.79% in [2]; 9.57% in experiment [3]; 3.97% in experiment [4]; 14.6% in experiment [5]; 4.71% in experiment [6]. The inhibition in experiment [7] worked out at 20.1%; in experiment [8], 5.07%; in [9] it was 18.6%; in experiment [10], 0.23%.
Turning to `CN(C)C(=O)O[C@H]1CN[C@H](C#Cc2cc3ncnc(Nc4ccc(OCc5cccc(F)c5)c(Cl)c4)c3s2)C1`, the inhibition was found to be 4.23% in experiment [1]; 1.29% in experiment [2]; 2.35% in [3]; 3.51% in [4]; 3.5% in [5]; 2.1% in experiment [6]. The inhibition in experiment [7] is 4.55%; in [8] it was 2.81%; in [9], 3%; in experiment [10], -0.23%.
Consider `O=C1Nc2ccccc2/C1=C/Nc1ccc2[nH]c(=O)[nH]c2c1`, for which the inhibition in experiment [1] stood at 75.4%; in experiment [2], 8.19%; in experiment [3], 6.88%; in experiment [4] it was 17.4%; in [5], 64.3%; in experiment [6] it was 18.1%. Besides, the inhibition in experiment [7] was 67.2%; in experiment [8] it was 15.5%; in experiment [9], 59.4%; in experiment [10], -1.35%.
Take `Cc1ccc2c(-c3ccnc(Nc4ccc5c(c4)OCCO5)n3)c(-c3ccc(C(F)(F)F)cc3)nn2n1`: the inhibition in experiment [1] was -0.58%; in experiment [2], 1.89%; in [3], 1.58%; in experiment [4], 0.81%; in [5], -1.31%; in experiment [6], 0.92%. For the same compound, the inhibition in [7] was found to be 3.55%; in experiment [8], 0.03%; in [9], 2.76%; in experiment [10], 1.07%.

Source of the values: ChEMBL document CHEMBL1961873, “Compounds: GSK PKIS; Assays: Nanosyn kinase panel” (2012).
